Assay results reported in PubChem BioAssay AID1159580 (chemical genetic matrix, 2015).
Several values for one entry are separate records, joined by “and”; a condition that tells them apart may be missing. Equal values may be shown once. The whole screen tested about 5,500 compounds, of which about 2,000 (36%) were called active. About 18% were inconclusive and are not listed. Cut-off read from the data, not from the text of the source: active = normalized growth mostly below about 0.91 (no sharp cut-off); inconclusive = no clear call, values can overlap the other calls; inactive = mostly above about 0.92. The list shows a part of the results.

Assay: chemical genetic growth profiling, strain panel (AID 1159580);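 note: tested at 20 µM; growth read once vehicle control cultures reached saturation at 30 °C; 1 = growth at the plate median or of vehicle wells; lower values mean less growth of the strain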
Details: S. cerevisiae deletion strains, growth OD

Measured: normalized growth

O=C(Oc1ccccc1C(=O)O)c1ccccc1O
inactive: locus YAL013W, strain DEP1, active compounds read low 0.985 | locus YAL021C, strain ccr4, active compounds read low 1 | locus YAL026C, strain drs2, active compounds read low 0.982 | locus YAL030W, strain snc1, active compounds read low 0.979 | locus YBL061C, strain skt5, active compounds read low 0.973 | locus YBR009C, strain hhf1, active compounds read low 1.01 | locus YBR021W, strain FUR4, active compounds read low 1 | locus YBR023C, strain chs3, active compounds read low 1 | locus YBR171W, strain sec66, active compounds read low 0.941 | locus YBR229C, strain ROT2, active compounds read low 0.955 | locus YBR231C, strain swc5, active compounds read low 0.984 | locus YBR279W, strain paf1, active compounds read low 1 | locus YCL011C, strain gbp2, active compounds read low 0.975 | locus YCL016C, strain dcc1, active compounds read low 1 | locus YCL029C, strain bik1, active compounds read low 0.985 | locus YCL069W, strain vba3, active compounds read low 0.986 | locus YCR088W, strain abp1, active compounds read low 0.972 | locus YDL005C, strain med2, active compounds read low 0.944 | locus YDL035C, strain GPR1, active compounds read low 0.964 | locus YDL040C, strain nat1, active compounds read low 0.982 | locus YDL074C, strain BRE1, active compounds read low 0.974 | locus YDL101C, strain DUN1, active compounds read low 0.98 | locus YDL185W, strain tfp1, active compounds read low 0.961 | locus YDL192W, strain arf1, active compounds read low 0.977 | locus YDR001C, strain nth1, active compounds read low 0.953 | locus YDR069C, strain doa4, active compounds read low 0.971 | locus YDR101C, strain arx1, active compounds read low 0.944 | locus YDR137W, strain rgp1, active compounds read low 0.972 | locus YDR159W, strain sac3, active compounds read low 0.978 | locus YDR162C, strain NBP2, active compounds read low 0.97 | locus YDR195W, strain ref2 0.897 | locus YDR297W, strain sur2, active compounds read low 0.997 | locus YDR318W, strain mcm21, active compounds read low 1 | locus YDR334W, strain swr1, active compounds read low 0.942 | locus YDR335W, strain msn5, active compounds read low 0.975 | locus YDR388W, active compounds read low 0.976 | locus YDR392W, strain spt3, active compounds read low 1 | locus YDR502C, strain sam2, active compounds read low 0.996 | locus YEL003W, strain gim4, active compounds read low 0.979 | locus YEL037C, strain rad23, active compounds read low 0.965 | locus YEL061C, strain CIN8 (second series), active compounds read low 0.978 | locus YEL061C, strain CIN8, active compounds read low 0.984 | locus YER015W, strain faa2, active compounds read low 0.989 | locus YER016W, strain bim1, active compounds read low 1 | locus YER110C, active compounds read low 0.983 | locus YER111C, strain swi4, active compounds read low 0.95 | locus YER155C, strain BEM2 (second series), active compounds read low 0.99 | locus YER155C, strain BEM2, active compounds read low 0.997 | locus YER167W, strain BCK2, active compounds read low 1 | locus YFR010W, strain ubp6, active compounds read low 0.966 | locus YGL078C, strain dbp3, active compounds read low 1.01 | locus YGL086W, strain mad1, active compounds read low 0.976 | locus YGL167C, strain pmr1, active compounds read low 0.937 | locus YGL173C, strain kem1, active compounds read low 0.979 | locus YGL227W, strain vid30, active compounds read low 0.98 | locus YGL240W, strain doc1, active compounds read low 0.985 | locus YGL248W, strain PDE1, active compounds read low 0.99 | locus YGL253W, strain hxk2, active compounds read low 0.968 | locus YGR135W, strain pre9, active compounds read low 1.06 | locus YGR252W, strain gcn5, active compounds read low 1.09 | locus YHR013C, strain ard1, active compounds read low 0.963 | locus YHR027C, strain rpn1, active compounds read low 0.985 | locus YHR030C, strain SLT2, active compounds read low 0.977 and 1 | locus YHR079C, strain IRE1 (second series), active compounds read low 0.98 | locus YHR079C, strain IRE1, active compounds read low 0.987 | locus YHR094C, strain hxt1, active compounds read low 0.977 | locus YHR129C, strain ARP1, active compounds read low 0.955 | locus YHR142W, strain chs7, active compounds read low 0.982 | locus YHR200W, strain rpn10, active compounds read low 0.987 | locus YIL066C, strain RNR3, active compounds read low 0.971 | locus YIL073C, strain SPO22, active compounds read low 1.03 | locus YIL125W, strain kgd1, active compounds read low 0.992 | locus YIR030C, strain dcg1, active compounds read low 0.992 | locus YJL092W, strain hpr5, active compounds read low 0.961 | locus YJL095W, strain BCK1 (second series), active compounds read low 0.972 | locus YJL095W, strain BCK1, active compounds read low 1.02 and 0.96 | locus YJL115W, strain asf1, active compounds read low 0.956 | locus YJL129C, strain trk1, active compounds read low 0.955 | locus YJL134W, strain LCB3, active compounds read low 0.985 | locus YJL154C, strain vps35, active compounds read low 0.933 | locus YJL164C, strain tpk1, active compounds read low 1.01 | locus YJL166W, strain qcr8, active compounds read low 0.964 | locus YJL168C, strain set2, active compounds read low 0.988 | locus YJL187C, strain SWE1 (second series), active compounds read low 0.966 | locus YJR043C, strain POL32, active compounds read low 0.975 | locus YJR066W, strain TOR1, active compounds read low 0.937 | locus YJR075W, strain HOC1, active compounds read low 0.978 | locus YKL009W, strain mrt4, active compounds read low 0.971 | locus YKL068W, active compounds read low 0.978 | locus YKL085W, strain MDH1 (second series), active compounds read low 0.998 | locus YKL085W, strain MDH1, active compounds read low 0.998 | locus YKL160W, strain elf1, active compounds read low 0.969 | locus YKR001C, strain vps1, active compounds read low 0.986 | locus YKR026C, strain gcn3, active compounds read low 0.923 | locus YKR091W, strain srl3, active compounds read low 0.984 | locus YLL001W, strain dnm1, active compounds read low 0.944 | locus YLL026W, active compounds read low 1 | locus YLL041C, strain sdh2, active compounds read low 0.968 | locus YLR027C, strain aat2, active compounds read low 0.984 | locus YLR039C, strain RIC1, active compounds read low 0.991 | locus YLR058C, strain SHM2, active compounds read low 0.971 | locus YLR102C, strain apc9, active compounds read low 0.993 | locus YLR113W, strain HOG1, active compounds read low 0.906 | locus YLR221C, strain rsa3, active compounds read low 1 | locus YLR258W, strain gsy2, active compounds read low 0.974 | locus YLR262C, strain YPT6 (second series), active compounds read low 0.925 | locus YLR262C, strain YPT6, active compounds read low 0.908 | locus YLR268W, strain sec22, active compounds read low 0.978 | locus YLR320W, strain mms22, active compounds read low 1 | locus YLR330W, strain CHS5, active compounds read low 0.988 | locus YLR342W, strain FKS1 (second series), active compounds read low 1 | locus YLR342W, strain FKS1, active compounds read low 0.979 | locus YLR357W, strain rsc2, active compounds read low 0.958 | locus YLR370C, strain arc18, active compounds read low 0.986 | locus YLR371W, strain rom2, active compounds read low 0.998 | locus YLR384C, strain iki3, active compounds read low 0.967 | locus YLR418C, strain cdc73, active compounds read low 1.03 | locus YML016C, strain PPZ1, active compounds read low 0.987 | locus YML032C, strain rad52, active compounds read low 0.976 | locus YML120C, strain ndi1, active compounds read low 0.967 | locus YML124C, strain tub3, active compounds read low 0.992 | locus YMR058W, strain fet3, active compounds read low 0.995 | locus YMR078C, strain ctf18, active compounds read low 0.988 | locus YMR125W, strain sto1, active compounds read low 0.93 | locus YMR129W, active compounds read low 0.968 | locus YMR205C, strain PFK2, active compounds read low 0.96 | locus YMR223W, strain ubp8, active compounds read low 1.02 | locus YMR231W, strain pep5, active compounds read low 0.956 | locus YMR307W, strain GAS1, active compounds read low 0.999 | locus YNL067W, strain RPL9B, active compounds read low 0.98 | locus YNL071W, strain lat1, active compounds read low 0.971 | locus YNL153C, strain GIM3, active compounds read low 0.982 | locus YNL183C, strain NPR1, active compounds read low 0.921 | locus YNL209W, strain ssb2, active compounds read low 0.981 | locus YNL233W, strain BNI4, active compounds read low 0.988 | locus YNL248C, strain rpa49, active compounds read low 0.997 | locus YNL250W, strain rad50, active compounds read low 0.995 | locus YNL271C, strain bni1, active compounds read low 0.993 | locus YNL298W, strain CLA4, active compounds read low 1.01 | locus YNL307C, strain MCK1, active compounds read low 0.986 | locus YNL322C, strain KRE1 (second series), active compounds read low 0.963 | locus YNR049C, strain mso1, active compounds read low 0.967 | locus YNR052C, strain pop2, active compounds read low 0.988 | locus YOL006C, strain TOP1, active compounds read low 1.02 | locus YOL012C, strain htz1 0.938 | locus YOL147C, strain pex11, active compounds read low 0.993 | locus YOR001W, strain rrp6, active compounds read low 0.984 | locus YOR061W, strain CKA2, active compounds read low 0.972 | locus YOR069W, strain VPS5, active compounds read low 0.986 | locus YOR070C, strain gyp1, active compounds read low 0.994 | locus YOR080W, strain dia2, active compounds read low 0.963 | locus YOR083W, strain WHI5, active compounds read low 0.996 | locus YOR106W, strain vam3, active compounds read low 0.958 | locus YOR136W, strain idh2, active compounds read low 0.982 | locus YOR144C, strain elg1, active compounds read low 0.984 | locus YOR184W, strain ser1, active compounds read low 0.986 | locus YOR231W, strain MKK1, active compounds read low 0.959 | locus YOR265W, strain rbl2, active compounds read low 0.98 | locus YOR270C, strain vph1, active compounds read low 0.931 | locus YOR290C, strain snf2, active compounds read low 1 | locus YOR316C, strain cot1, active compounds read low 0.97 | locus YPL051W, strain arl3, active compounds read low 0.993 | locus YPL055C, strain LGE1, active compounds read low 0.992 | locus YPL078C, strain atp4, active compounds read low 0.962 | locus YPL106C, strain sse1, active compounds read low 0.99 | locus YPL240C, strain hsp82, active compounds read low 0.982 | locus YPL256C, strain CLN2, active compounds read low 0.98 | locus YPR119W, strain clb2, active compounds read low 0.985 | locus YPR141C, strain kar3, active compounds read low 0.979 | locus YPR163C, strain tif3, active compounds read low 0.986 | locus YPR167C, strain met16, active compounds read low 0.998 | strain wtn01, active compounds read low 1.02
